# Source: PubChem BioAssay (EPA / NIEHS)
# Results filed as inconclusive are left out. The source made the active and inactive calls. How the source made its calls: active means hit-call score of the fitted dose curve at least 0.9, where 1 is the maximum; inconclusive means response in the unintended direction; inactive means score below 0.9.
# Tests used:
# [1] = target: human SRC Proto-Oncogene, Non-receptor Tyrosine Kinase (SRC), SRC (gene 6714) (UniProt P12931); test: NVS_ENZ_hSRC: NovaScreen (NVS) Enzymatic Assay for human SRC Proto-Oncogene, Non-receptor Tyrosine Kinase (SRC) (AID 2283223)
# In short: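 Cell-free kinase activity assay with fluorescent substrate, product separated by electrophoretic mobility shift, read 1 h after dosing. Duplicate single point at 25 uM, then concentration-response up to 50 uM; loss of signal versus DMSO.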
# [2] = target: human Tropomyosin Receptor Kinase A (TRKA), NTRK1 (gene 4914) (UniProt P04629); test: NVS_ENZ_hTrkA: NovaScreen (NVS) Enzymatic Assay for human Tropomyosin Receptor Kinase A (TRKA) (AID 2283224)
# In short: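 Recombinant human TrkA activity read after 1 h by fluorescence with electrophoretic mobility shift separating substrate and product. Primary screen in duplicate at 25 uM; actives were rerun in concentration-response up to 50 uM. Loss of signal versus DMSO.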
# [3] = target: human Vascular Endothelial Growth Factor Receptor 1 (VEGFR1), FLT1 (gene 2321) (UniProt P17948); test: NVS_ENZ_hVEGFR1: NovaScreen (NVS) Enzymatic Assay for human Vascular Endothelial Growth Factor Receptor 1 (VEGFR1) (AID 2283226)
# In short: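 Cell-free assay of recombinant human VEGFR1 kinase with substrate, measured 1 h after dosing; fluorescence with electrophoretic mobility-shift separation of substrate and product, referenced to DMSO; primary screen at 25 uM in duplicate, actives then run in concentration series.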
# [4] = target: human Vascular Endothelial Growth Factor Receptor 3 (VEGFR3), FLT4 (gene 2324) (UniProt P35916); test: NVS_ENZ_hVEGFR3: NovaScreen (NVS) Enzymatic Assay for human Vascular Endothelial Growth Factor Receptor 3 (VEGFR3) (AID 2283229)
# In short: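 Cell-free recombinant VEGFR3 kinase reaction with fluorescent substrate, read 1 h after dosing by electrophoretic mobility shift separation of substrate and product. Single-concentration duplicate screen at 25 uM, then concentration-response up to 50 uM; loss of activity versus DMSO.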
# [5] = target: human Vascular Endothelial Growth Factor Receptor 2 (VEGFR2), KDR (gene 3791) (UniProt P35968); test: NVS_ENZ_hVEGFR2: NovaScreen (NVS) Enzymatic Assay for human Vascular Endothelial Growth Factor Receptor 2 (VEGFR2) (AID 2283230)
# In short: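 Cell-free recombinant VEGFR2 kinase, fluorescent substrate with electrophoretic mobility-shift separation; read 1 h after dosing. Screened at 25 uM in duplicate, hits to concentration-response up to 50 uM; loss-of-signal versus DMSO.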
# [6] = target: Tyrosine-protein phosphatase non-receptor type 12 (Homo sapiens) (UniProt Q05209); test: NVS_ENZ_hPTPN12: NovaScreen (NVS) Enzymatic Assay for human Protein Tyrosine Phosphatase Non-receptor Type 12 (PTPN12) (AID 2283204)
# In short: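 Single-concentration duplicates (25 uM) preceded singleton concentration-response up to 50 uM for chemicals passing threshold. Cell-free recombinant PTPN12 activity was read 1.33 h after dosing via fluorescence after mobility-shift separation; loss of signal versus DMSO.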
# [7] = target: human Protein Tyrosine Phosphatase Non-receptor Type 4 (PTPN4), PTPN4 (gene 5775) (UniProt P29074); test: NVS_ENZ_hPTPN4: NovaScreen (NVS) Enzymatic Assay for human Protein Tyrosine Phosphatase Non-receptor Type 4 (PTPN4) (AID 2283208)
# In short: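 Cell-free assay of PTPN4 expressed in Sf9 cells, using a fluorescent substrate with product separated by mobility shift; read 1.33 h after dosing. Single-point screen at 25 uM, then concentration-response up to 50 uM. Loss of signal relative to DMSO.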
# [8] = target: Tyrosine-protein phosphatase non-receptor type 14 (Homo sapiens) (UniProt Q15678); test: NVS_ENZ_hPTPN14: NovaScreen (NVS) Enzymatic Assay for human Protein Tyrosine Phosphatase Non-receptor Type 14 (PTPN14) (AID 2283206)
# In short: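 Cell-free recombinant human PTPN14 with fluorescent substrate, read 0.5 h after dosing by fluorescence and electrophoretic mobility shift separating substrate from product. Primary screen at 25 uM in duplicate; hits run to 50 uM maximum; loss of signal versus DMSO.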
# [9] = target: human Rho Associated Coiled-coil Containing Protein Kinase 1 (ROCK1), ROCK1 (gene 6093) (UniProt Q13464); test: NVS_ENZ_hROCK1: NovaScreen (NVS) Enzymatic Assay for human Rho Associated Coiled-coil Containing Protein Kinase 1 (ROCK1) (AID 2283214)
# In short: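 Cell-free recombinant human ROCK1 activity assay; fluorescent substrate and product separated by electrophoretic mobility shift, read 1 h after dosing. Screened in duplicate at 25 uM; loss of signal versus DMSO baseline scored as inhibition.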
# [10] = target: human Protein Tyrosine Phosphatase Non-receptor Type 9 (PTPN9), PTPN9 (gene 5780) (UniProt P43378); test: NVS_ENZ_hPTPN9: NovaScreen (NVS) Enzymatic Assay for human Protein Tyrosine Phosphatase Non-receptor Type 9 (PTPN9) (AID 2283209)
# In short: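 Sf9-expressed enzyme in a cell-free assay, fluorescence read 1.33 h after dosing with mobility-shift separation of substrate and product. Tested at 25 uM in duplicate, then up to 50 uM; signal loss versus DMSO.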
# [11] = target: sheep Cyclooxygenase-2 (Cox2), PTGS2 (gene 443460) (UniProt P79208); test: NVS_ENZ_oCOX2: NovaScreen (NVS) Enzymatic Assay for sheep Cyclooxygenase-2 (Cox2) (AID 2283231)
# In short: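 Compounds were first run at 25 uM in duplicate against tissue-extracted ovine COX-2; those passing a preset inhibition threshold went to singleton concentration-response testing with a 50 uM maximum. Read-out: absorbance at 0.66 hour.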
# [12] = target: human Protein Tyrosine Phosphatase Receptor Type F (PTPRF), PTPRF (gene 5792) (UniProt P10586); test: NVS_ENZ_hPTPRF: NovaScreen (NVS) Enzymatic Assay for human Protein Tyrosine Phosphatase Receptor Type F (PTPRF) (AID 2283213)
# In short: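 Cell-free fluorescence enzyme assay with recombinant protein and substrate; product separated by electrophoretic mobility shift. Read 1 h after dosing, single 25 uM duplicate screen, then concentration-response up to 50 uM; loss of signal vs DMSO.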
# [13] = target: human Sirtuin 1 (SIRT1), SIRT1 (gene 23411) (UniProt Q96EB6); test: NVS_ENZ_hSIRT1: NovaScreen (NVS) Enzymatic Assay for human Sirtuin 1 (SIRT1) (AID 2283219)
# In short: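 Cell-free recombinant SIRT1 with a fluorescent substrate; substrate and product separated by electrophoretic mobility shift and read by fluorescence intensity, 1 h after dosing. Primary screen at 25 uM in duplicate; hits re-run in concentration-response up to 50 uM, relative to DMSO.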
# [14] = target: human Sirtuin 3 (SIRT3), SIRT3 (gene 23410) (UniProt Q9NTG7); test: NVS_ENZ_hSIRT3: NovaScreen (NVS) Enzymatic Assay for human Sirtuin 3 (SIRT3) (AID 2283222)
# In short: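 Cell-free enzyme assay with recombinant protein and fluorescent substrate, product separated by electrophoretic mobility shift; read 1 hour after dosing. Screened in duplicate at 25 uM, then singleton concentration-response up to 50 uM; loss of signal versus DMSO.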
# [15] = target: human Protein Tyrosine Phosphatase Non-receptor Type 6 (PTPN6), PTPN6 (gene 5777) (UniProt P29350); test: NVS_ENZ_hPTPN6: NovaScreen (NVS) Enzymatic Assay for human Protein Tyrosine Phosphatase Non-receptor Type 6 (PTPN6) (AID 2283210)
# In short: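 Cell-free assay with recombinant PTPN6 expressed in SF9 cells, fluorescent substrate, product separated from substrate by electrophoretic mobility shift; read 1.33 hours after dosing. Primary screen in duplicate at 25 uM, actives retested in concentration series; DMSO baseline.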
# [16] = target: Tyrosine-protein phosphatase non-receptor type 13 (Homo sapiens) (UniProt Q12923); test: NVS_ENZ_hPTPN13: NovaScreen (NVS) Enzymatic Assay for human Protein Tyrosine Phosphatase Non-receptor Type 13 (PTPN13) (AID 2283205)
# In short: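 Cell-free assay of recombinant human PTPN13 with a fluorescent substrate, product separated by electrophoretic mobility shift and read 0.5 h after dosing. Primary screen at 25 uM in duplicate, then concentration-response up to 50 uM. Loss of signal fitted against DMSO.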
# [17] = target: human Sirtuin 2 (SIRT2), SIRT2 (gene 22933) (UniProt Q8IXJ6); test: NVS_ENZ_hSIRT2: NovaScreen (NVS) Enzymatic Assay for human Sirtuin 2 (SIRT2) (AID 2283217)
# In short: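 Cell-free recombinant human SIRT2, fluorescent substrate with product separated by electrophoretic mobility shift, 1 hr. Screened in duplicate at 25 uM; hits rerun singly in concentration-response up to 50 uM, relative to DMSO.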
# [18] = target: rabbit Imidazoline 2 Central (I2C), CKB (gene 100009085) (UniProt P00567); test: NVS_ENZ_rabI2C: NovaScreen (NVS) Enzymatic Assay for rabbit Imidazoline 2 Central (I2C) (AID 2283228)
# In short: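 Rabbit brain membranes, cell-free; readout by filter-based scintillation counting 1.5 hours after dosing, loss of signal vs DMSO. Initial duplicate test at 25 uM, then concentration-response with 50 uM top concentration.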
# human Sirtuin 1 (SIRT1), SIRT1 (gene 23411), sequence (Q96EB6 whole entry, looked up): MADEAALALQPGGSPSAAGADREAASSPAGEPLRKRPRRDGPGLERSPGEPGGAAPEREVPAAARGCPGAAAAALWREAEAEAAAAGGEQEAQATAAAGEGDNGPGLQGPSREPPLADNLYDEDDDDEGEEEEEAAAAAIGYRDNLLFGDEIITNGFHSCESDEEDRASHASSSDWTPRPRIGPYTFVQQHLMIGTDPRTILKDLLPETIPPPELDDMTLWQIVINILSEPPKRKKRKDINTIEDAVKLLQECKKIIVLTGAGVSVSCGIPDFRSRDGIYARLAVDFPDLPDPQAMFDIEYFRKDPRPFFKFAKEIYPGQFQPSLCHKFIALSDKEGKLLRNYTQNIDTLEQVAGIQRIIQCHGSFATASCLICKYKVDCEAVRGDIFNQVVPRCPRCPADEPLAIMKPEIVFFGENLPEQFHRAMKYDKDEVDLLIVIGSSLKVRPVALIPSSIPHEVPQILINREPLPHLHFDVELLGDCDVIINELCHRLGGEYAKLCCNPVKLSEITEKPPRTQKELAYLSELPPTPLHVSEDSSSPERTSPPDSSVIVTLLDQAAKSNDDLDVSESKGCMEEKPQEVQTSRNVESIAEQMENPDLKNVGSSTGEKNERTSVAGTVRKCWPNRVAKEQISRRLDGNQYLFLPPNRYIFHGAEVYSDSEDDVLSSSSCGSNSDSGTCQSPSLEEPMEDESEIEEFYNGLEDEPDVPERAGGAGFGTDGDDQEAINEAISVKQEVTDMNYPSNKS
# rabbit Imidazoline 2 Central (I2C), CKB (gene 100009085), sequence (P00567 whole entry, looked up): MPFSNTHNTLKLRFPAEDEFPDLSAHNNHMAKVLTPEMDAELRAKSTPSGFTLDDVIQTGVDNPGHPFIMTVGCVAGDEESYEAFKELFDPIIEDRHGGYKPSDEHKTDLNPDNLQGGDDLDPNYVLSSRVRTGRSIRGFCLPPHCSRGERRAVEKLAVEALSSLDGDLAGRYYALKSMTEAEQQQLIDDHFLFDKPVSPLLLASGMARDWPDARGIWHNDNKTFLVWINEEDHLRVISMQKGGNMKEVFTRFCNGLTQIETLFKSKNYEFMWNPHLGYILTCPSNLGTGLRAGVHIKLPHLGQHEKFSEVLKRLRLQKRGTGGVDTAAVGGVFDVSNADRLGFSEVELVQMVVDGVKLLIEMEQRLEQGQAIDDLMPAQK
# human Sirtuin 3 (SIRT3), SIRT3 (gene 23410), sequence (Q9NTG7 whole entry, looked up): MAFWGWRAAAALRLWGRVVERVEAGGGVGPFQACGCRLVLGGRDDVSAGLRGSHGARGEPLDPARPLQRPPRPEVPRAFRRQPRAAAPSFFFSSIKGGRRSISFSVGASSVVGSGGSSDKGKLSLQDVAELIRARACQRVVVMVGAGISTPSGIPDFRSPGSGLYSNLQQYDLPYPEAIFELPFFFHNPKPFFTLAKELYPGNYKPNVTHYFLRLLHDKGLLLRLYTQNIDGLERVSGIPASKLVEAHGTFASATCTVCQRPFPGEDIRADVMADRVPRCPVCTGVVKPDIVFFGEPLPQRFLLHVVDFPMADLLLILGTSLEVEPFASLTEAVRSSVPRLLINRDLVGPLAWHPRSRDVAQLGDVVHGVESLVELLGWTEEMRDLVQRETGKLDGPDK
# sheep Cyclooxygenase-2 (Cox2), PTGS2 (gene 443460), sequence (P79208 whole entry, looked up): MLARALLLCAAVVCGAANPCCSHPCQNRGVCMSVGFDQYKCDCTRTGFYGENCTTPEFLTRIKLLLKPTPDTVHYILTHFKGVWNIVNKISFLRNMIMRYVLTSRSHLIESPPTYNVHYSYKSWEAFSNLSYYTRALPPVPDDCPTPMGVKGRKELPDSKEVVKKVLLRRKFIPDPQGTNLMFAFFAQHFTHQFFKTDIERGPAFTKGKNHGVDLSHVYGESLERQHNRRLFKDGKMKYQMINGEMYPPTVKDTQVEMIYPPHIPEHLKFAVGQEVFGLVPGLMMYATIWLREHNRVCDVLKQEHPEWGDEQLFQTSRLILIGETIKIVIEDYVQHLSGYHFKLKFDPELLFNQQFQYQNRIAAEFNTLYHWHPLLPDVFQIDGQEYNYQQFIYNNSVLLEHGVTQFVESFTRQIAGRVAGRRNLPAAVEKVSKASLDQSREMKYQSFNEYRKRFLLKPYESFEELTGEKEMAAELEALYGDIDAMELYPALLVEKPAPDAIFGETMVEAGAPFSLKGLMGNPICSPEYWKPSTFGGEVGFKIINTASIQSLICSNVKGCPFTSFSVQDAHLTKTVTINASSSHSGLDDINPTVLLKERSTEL
# human Vascular Endothelial Growth Factor Receptor 1 (VEGFR1), FLT1 (gene 2321), sequence (P17948 whole entry, looked up): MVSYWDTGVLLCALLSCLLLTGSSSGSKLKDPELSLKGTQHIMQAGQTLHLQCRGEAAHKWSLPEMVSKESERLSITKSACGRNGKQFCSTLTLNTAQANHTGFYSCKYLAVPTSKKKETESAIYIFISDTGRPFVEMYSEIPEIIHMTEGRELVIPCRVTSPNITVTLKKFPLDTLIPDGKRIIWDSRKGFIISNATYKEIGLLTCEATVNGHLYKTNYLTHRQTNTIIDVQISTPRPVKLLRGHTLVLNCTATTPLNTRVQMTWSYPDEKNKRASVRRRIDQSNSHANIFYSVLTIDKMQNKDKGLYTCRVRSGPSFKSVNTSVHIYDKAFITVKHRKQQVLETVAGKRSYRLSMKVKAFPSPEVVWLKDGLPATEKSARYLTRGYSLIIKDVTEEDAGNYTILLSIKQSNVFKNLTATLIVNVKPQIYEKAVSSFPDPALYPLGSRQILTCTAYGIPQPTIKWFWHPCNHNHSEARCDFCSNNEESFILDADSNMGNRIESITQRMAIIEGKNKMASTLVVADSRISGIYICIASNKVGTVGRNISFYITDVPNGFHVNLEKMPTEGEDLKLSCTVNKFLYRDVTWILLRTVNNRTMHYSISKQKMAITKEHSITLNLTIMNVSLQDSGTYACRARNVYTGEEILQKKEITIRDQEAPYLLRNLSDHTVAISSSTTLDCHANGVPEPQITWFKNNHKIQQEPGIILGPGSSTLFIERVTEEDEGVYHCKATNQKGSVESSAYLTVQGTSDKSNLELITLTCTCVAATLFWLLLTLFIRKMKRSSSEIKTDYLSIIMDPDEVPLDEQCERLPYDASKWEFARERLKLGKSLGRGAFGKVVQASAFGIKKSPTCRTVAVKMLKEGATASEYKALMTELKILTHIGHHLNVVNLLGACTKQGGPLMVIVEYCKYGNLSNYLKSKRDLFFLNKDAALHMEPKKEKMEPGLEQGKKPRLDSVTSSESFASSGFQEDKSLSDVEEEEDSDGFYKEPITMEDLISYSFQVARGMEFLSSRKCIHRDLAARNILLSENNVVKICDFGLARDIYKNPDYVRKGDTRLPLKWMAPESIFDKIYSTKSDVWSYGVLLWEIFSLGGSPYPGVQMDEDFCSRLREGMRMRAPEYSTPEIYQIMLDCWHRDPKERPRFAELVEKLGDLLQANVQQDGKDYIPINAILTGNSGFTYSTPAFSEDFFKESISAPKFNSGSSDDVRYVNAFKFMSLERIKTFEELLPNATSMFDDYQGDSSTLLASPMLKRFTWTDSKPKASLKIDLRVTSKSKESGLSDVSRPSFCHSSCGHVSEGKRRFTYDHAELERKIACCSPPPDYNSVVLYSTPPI
# human Vascular Endothelial Growth Factor Receptor 2 (VEGFR2), KDR (gene 3791), sequence (P35968 whole entry, looked up): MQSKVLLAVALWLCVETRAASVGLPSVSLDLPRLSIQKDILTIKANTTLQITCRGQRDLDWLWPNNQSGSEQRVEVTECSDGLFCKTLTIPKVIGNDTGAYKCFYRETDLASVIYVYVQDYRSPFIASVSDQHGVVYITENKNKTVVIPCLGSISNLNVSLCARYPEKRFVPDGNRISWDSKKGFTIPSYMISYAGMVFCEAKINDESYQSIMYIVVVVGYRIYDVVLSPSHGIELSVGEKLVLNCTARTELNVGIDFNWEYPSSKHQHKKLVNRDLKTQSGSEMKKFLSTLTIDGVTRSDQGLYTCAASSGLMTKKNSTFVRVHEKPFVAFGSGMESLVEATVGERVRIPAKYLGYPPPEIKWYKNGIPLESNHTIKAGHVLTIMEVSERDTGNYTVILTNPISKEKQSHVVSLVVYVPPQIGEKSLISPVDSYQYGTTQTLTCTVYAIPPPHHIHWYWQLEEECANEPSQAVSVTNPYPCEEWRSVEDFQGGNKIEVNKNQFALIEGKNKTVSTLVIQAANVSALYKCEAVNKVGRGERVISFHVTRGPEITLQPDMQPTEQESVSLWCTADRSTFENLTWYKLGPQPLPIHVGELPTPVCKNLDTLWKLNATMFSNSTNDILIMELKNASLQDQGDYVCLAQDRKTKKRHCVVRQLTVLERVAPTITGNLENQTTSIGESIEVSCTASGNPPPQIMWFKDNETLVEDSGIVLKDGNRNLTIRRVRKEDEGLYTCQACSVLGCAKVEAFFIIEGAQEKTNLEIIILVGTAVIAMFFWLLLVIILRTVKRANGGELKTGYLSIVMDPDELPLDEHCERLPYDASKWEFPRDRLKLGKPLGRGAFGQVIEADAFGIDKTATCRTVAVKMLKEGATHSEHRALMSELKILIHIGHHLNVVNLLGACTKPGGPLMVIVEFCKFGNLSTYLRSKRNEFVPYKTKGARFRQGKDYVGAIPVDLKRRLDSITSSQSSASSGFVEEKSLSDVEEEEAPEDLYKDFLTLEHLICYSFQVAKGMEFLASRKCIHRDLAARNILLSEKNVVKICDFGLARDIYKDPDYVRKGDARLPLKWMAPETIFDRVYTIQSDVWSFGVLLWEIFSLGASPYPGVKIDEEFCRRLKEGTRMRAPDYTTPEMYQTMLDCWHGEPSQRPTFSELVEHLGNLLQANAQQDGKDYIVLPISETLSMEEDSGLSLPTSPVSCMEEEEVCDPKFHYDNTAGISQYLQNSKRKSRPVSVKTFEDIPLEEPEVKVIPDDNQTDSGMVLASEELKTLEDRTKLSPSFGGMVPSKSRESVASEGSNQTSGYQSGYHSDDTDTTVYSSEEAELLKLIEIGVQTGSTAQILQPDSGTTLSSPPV
compound,measurement,setting,value
O=C(O)Cc1cc(I)c(Oc2cc(I)c(O)c(I)c2)c(I)c1,outcome,[1],inactive
same,AC50,[2],1.6 µM (active)
same,outcome,[3],inactive
same,outcome,[4],inactive
same,outcome,[5],inactive
ClC1=C(Cl)C(Cl)(Cl)C(Cl)=C1Cl,outcome,[6],inactive
same,outcome,[7],inactive
CC(=O)CC(C)(C)O,outcome,[8],inactive
c1ccc2c(c1)ccc1ccccc12,outcome,[9],inactive
NC(=O)N(O)[C@@H]1C=C[C@H](Oc2cccc(Oc3ccc(F)cc3)c2)C1,outcome,[10],inactive
same,outcome,[11],inactive
Nc1cccc2c(N)cccc12,outcome,[12],inactive
same,outcome,[13],inactive
same,outcome,[14],inactive
same,outcome,[4],inactive
Cc1cc(CCN2CCN(c3nsc4ccccc34)CC2)cc2c1NC(=O)CC2(C)C,outcome,[13],inactive
COc1ccc([N+](=O)[O-])cc1N,outcome,[15],inactive
CC(C)(C)c1ccc(O)c(C(C)(C)C)c1,outcome,[5],inactive
OC1CCCCC1,outcome,[11],inactive
Oc1cc2ccccc2c2ccccc12,AC50,[5],7.7 µM (active)
CCN(CC)CCNc1ccc(CNC=O)c2sc3ccc(OC)cc3c(=O)c12,outcome,[16],inactive
same,outcome,[12],inactive
same,outcome,[17],inactive
same,outcome,[13],inactive
same,outcome,[14],inactive
same,outcome,[18],inactive
same,outcome,[4],inactive
same,outcome,[5],inactive
CCCOC(=O)c1ccc(O)cc1,outcome,[3],inactive
same,AC50,[11],25 µM (active)
CCC(=C(c1ccc(O)cc1)c1ccc(OCCN(C)C)cc1)c1ccccc1,outcome,[14],inactive
same,AC50,[18],408 nM (active)
CCCCOCCO,outcome,[17],inactive
same,outcome,[3],inactive
CCCOc1sc(C(=O)N2CCC(c3cc(CN)ccc3F)CC2)c(C)c1Br,outcome,[9],inactive
same,AC50,[18],4640 nM (active)
same,outcome,[5],inactive
